# Assay results as given in PubChem BioAssay (NCATS).
# Where “and” joins values, the source holds several entries; their conditions need not be identical. Equal values may be shown once. Results filed as inconclusive are left out. Calls of active or inactive are those of the source. Unless noted, calls come from the whole dose curve; as a rule, active = well fitted curve in the direction sought with a large enough effect; inconclusive = small, poorly fitted or top-dose-only effect, or another doubt; inactive = no such curve, though single readings can be large; an effect the other way counts as inactive or inconclusive.
# Target: Alpha-galactosidase A (Homo sapiens) (UniProt P06280)
# Assay: Counterscreen for Glucocerebrosidase Inhibitors: qHTS Assay for Human alpha-Galactosidase at pH 4.5 (AID 992); note: 0% is about no effect
# Settings: purified enzyme, fluorogenic substrate; series mostly up to 76.9 µM
# Procedure, shortened: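 Enzyme at 2 nM final was combined with compound (0.7 nM to 77 uM) and 80 uM 4-methylumbelliferyl alpha-D-galactopyranoside in 50 mM citric acid, 0.005% Tween-20, pH 4.5. After 20 min at room temperature, fluorescence was read (Ex 365/Em 440 nm); AC50 came from Hill fits.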
# Sequence of Alpha-galactosidase A (Homo sapiens) (P06280 whole entry, looked up): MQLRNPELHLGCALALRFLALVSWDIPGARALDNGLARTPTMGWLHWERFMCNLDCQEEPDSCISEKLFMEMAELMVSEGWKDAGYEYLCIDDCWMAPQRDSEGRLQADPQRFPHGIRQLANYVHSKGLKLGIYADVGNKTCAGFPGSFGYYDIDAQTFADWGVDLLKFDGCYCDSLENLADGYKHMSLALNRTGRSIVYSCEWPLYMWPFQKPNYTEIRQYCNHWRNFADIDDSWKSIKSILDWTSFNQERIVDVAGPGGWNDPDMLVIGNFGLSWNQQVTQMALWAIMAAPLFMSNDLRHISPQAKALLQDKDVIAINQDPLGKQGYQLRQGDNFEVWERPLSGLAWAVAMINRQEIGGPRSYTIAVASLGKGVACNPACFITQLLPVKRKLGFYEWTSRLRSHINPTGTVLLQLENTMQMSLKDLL
row,Compound,outcome
1,CC(N)=NCc1cccc(CN)c1,inactive
2,O=C(O)c1cc(=O)c2ccc(Cl)cc2[nH]1,inactive
3,NCCCCCCNS(=O)(=O)c1cccc2c(Cl)cccc12,inactive
4,CCCn1c(=O)c2[nH]c(-c3ccc(OCC(=O)Nc4ccc(C#N)cc4)cc3)nc2n(CCC)c1=O,inactive
5,Cn1cnc2c(NC3CCCC3)ncnc21,inactive
6,O=C(OCCN1CCCCC1)c1c[nH]c2ccccc12,inactive

# Target: alpha-glucosidase (Oryza sativa, rice) (UniProt Q653V4)
# Assay: Counterscreen for Glucocerebrosidase Inhibitors: qHTS Assay for Rice alpha-Glucosidase at pH 5.0 (AID 997);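 note: 0% = full activity with enzyme and -100% = basal without enzyme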
# Settings: rice alpha-glucosidase enzyme activity; series mostly up to 76.9 µM
# Procedure, shortened: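 Rice alpha-glucosidase (4 nM final) with 400 uM 4-methylumbelliferyl-alpha-D-glucopyranoside in citrate buffer pH 5.0, 20 min at room temperature, stopped at pH 10; fluorescence 365/440 nm, compounds 0.7 nM–77 uM, AC50 from Hill fits.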
row,Compound,outcome
1,CC(N)=NCc1cccc(CN)c1,inactive
2,O=C(O)c1cc(=O)c2ccc(Cl)cc2[nH]1,inactive
3,NCCCCCCNS(=O)(=O)c1cccc2c(Cl)cccc12,inactive
4,CCCn1c(=O)c2[nH]c(-c3ccc(OCC(=O)Nc4ccc(C#N)cc4)cc3)nc2n(CCC)c1=O,inactive
5,CN(C)CCCCSC(=N)N,inactive
6,Cn1cnc2c(NC3CCCC3)ncnc21,inactive
7,O=C(OCCN1CCCCC1)c1c[nH]c2ccccc12,inactive

# Test system: not listed separately
# Assay: Validation of Assay for Modulators of Lamin A Splicing (AID 1459; active = well fitted curve in the direction sought with a large enough effect in the signal ratio; the % refers to the signal ratio;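 note: cells exposed to compound for two days before reading; 0% is about no effect; ratio rise marks activators and ratio drop marks inhibitors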)
# Settings: Lamin A splicing dual RFP/GFP fluorescence reporter; series mostly up to 9.22 µM
# Procedure, shortened: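 Splicing correction is reported by an EGFP-containing lamin A minigene in stably transfected S3 HeLa cells, while DsRed2 controls for viability and nonspecific signal. Cells are exposed to compounds for 48 hrs before the GFP over RFP ratio is taken.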
row,Compound,outcome
1,CC(N)=NCc1cccc(CN)c1,inactive
2,O=C(O)c1cc(=O)c2ccc(Cl)cc2[nH]1,inactive
3,NCCCCCCNS(=O)(=O)c1cccc2c(Cl)cccc12,inactive
4,CCCn1c(=O)c2[nH]c(-c3ccc(OCC(=O)Nc4ccc(C#N)cc4)cc3)nc2n(CCC)c1=O,inactive
5,CN(C)CCCCSC(=N)N,inactive
6,Cn1cnc2c(NC3CCCC3)ncnc21,inactive
7,NC(CCC(=O)NCS(=O)(=O)O)C(=O)O (stereo not drawn),inactive
8,O=C(OCCN1CCCCC1)c1c[nH]c2ccccc12,inactive

# Test system: not listed separately
# Assay: qHTS Assay for Lipid Storage Modulators (AID 1519; calls by dose curve; for activity change, negative = inhibition: % is set by controls: 0 for no effect and ±100 for the full control effect)
# Settings: Drosophila S3 cells, BODIPY lipid droplet/cell ratio, laser cytometry; at 57.5 µM (top of the series); cells loaded with oleic acid
# Procedure, shortened: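 Cells seeded at 5,000 per well were treated with compounds over a concentration series and loaded with oleic acid (400 uM, as added). Lipid droplet fluorescence (488 nm excitation, 500-530 nm channel) was read by laser-scanning cytometry and normalized to 20 uM Triacsin C.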
row,Compound,"activity change, negative = inhibition"
1,CC(N)=NCc1cccc(CN)c1,0.387% (inactive)
2,O=C(O)c1cc(=O)c2ccc(Cl)cc2[nH]1,4.77% (inactive) and 6.7% (inactive)
3,NCCCCCCNS(=O)(=O)c1cccc2c(Cl)cccc12,3.12% (inactive)
4,CCCn1c(=O)c2[nH]c(-c3ccc(OCC(=O)Nc4ccc(C#N)cc4)cc3)nc2n(CCC)c1=O,1.01% (inactive)
5,Cn1cnc2c(NC3CCCC3)ncnc21,-0.311% (inactive)
6,O=C(OCCN1CCCCC1)c1c[nH]c2ccccc12,-1.63% (inactive)

# Same assay, conditions: Drosophila S3 cells, BODIPY lipid droplet/cell ratio, laser cytometry; measured here: cell count channel max response; cells loaded with oleic acid
row,Compound,max response
1,CC(N)=NCc1cccc(CN)c1,-16.1%
2,O=C(O)c1cc(=O)c2ccc(Cl)cc2[nH]1,15.1% and -2.23%
3,NCCCCCCNS(=O)(=O)c1cccc2c(Cl)cccc12,13.8%
4,CCCn1c(=O)c2[nH]c(-c3ccc(OCC(=O)Nc4ccc(C#N)cc4)cc3)nc2n(CCC)c1=O,-12.2%
5,Cn1cnc2c(NC3CCCC3)ncnc21,-17.7%
6,O=C(OCCN1CCCCC1)c1c[nH]c2ccccc12,-19.5%
